In PubChem BioAssay AID2098 (Broad Institute, 2009):
Screen size: about 300,000 compounds; about 2,300 (0.77%) were called active.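 Rule for the calls: active = more than half of replicate wells show activity change below -50%, luminescence cut by over half; inconclusive = some wells, but at most half, below -50%; inactive = no replicate well below -50%.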 Shown is part of a subset that was picked to be rich in actives.

assay: HSF1 inhibitors in luciferase reporter cells, primary screen, cell-based, NIH3T3, luminescence (AID 2098); conditions: NIH3T3-HGL HSE-luciferase, MG132-induced, luminescence 8 h; stronger effect = lower value; screened at 7.5 µM (by protocol);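 note: luciferase reports HSF-1 transcriptional activity via heat shock element; 0% = median of DMSO wells and -100% = zero luminescence signal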

Activity change, negative = inhibition, inactive:
CCc1ccnc(NC(=O)Nc2ccc(OCc3ccccc3)cc2)c1 -11.4%, COc1ccc(/C=C2\SC(=N)N(c3ccc(F)cc3)C2=O)cc1 -0.809%, Cc1cc2ccccc2n1CCC(=O)O -0.843%, O=C(COC(=O)Cn1[nH]c(=O)c2ccccc2c1=O)Nc1c(Cl)cccc1C(F)(F)F -1.35%, CCOC(=O)c1c(C)[nH]c(C(=O)OCC(=O)c2ccc(OC)cc2OC)c1C 1.38%, O=C(COC(=O)c1ccccn1)NNC(=O)c1ccc([N+](=O)[O-])cc1 -1.26%, CC(C)(C)C(=O)COC(=O)c1cc(S(=O)(=O)N2CCCCC2)ccc1N1CCOCC1 0.13%, COc1ccc(S(=O)(=O)N2CCCCC2)cc1NC(=O)c1cc([N+](=O)[O-])ccc1N1CCOCC1 -3.7%, O=C(Nc1cccnc1)c1ccc(Cl)c([N+](=O)[O-])c1 -4.95%, COc1ccc(CN2[C@@H](CC(=O)O)c3cc(F)ccc3S2(=O)=O)cc1 -5.27%, Cc1cccc(C(=O)Nc2nnc(S(=O)(=O)N3CCCCCC3)s2)c1 -1.91%, O=C(Nc1cccc(-c2cccc(Cl)c2)c1)C1CCN(C2CCC2)CC1 -1.45%, CCOC(=O)C1=C(c2ccc(OC)cc2)C(=O)c2ccccc2C1=O 31.1%, COC(=O)CCCC1=CC2=CC(=O)C(C)(OC(=O)c3cccs3)C(=O)C2=CN1c1cccc(C#N)c1 (stereo not given) 0.873%, Cc1cccc(CS(=O)(=O)c2ncc(Cl)c(C(=O)Nc3ccc(F)cc3)n2)c1 13.2%, COCCN1C=C2C(=O)C(C)(OC(=O)C3CCCC3)C(=O)C=C2C=C1c1ccsc1 (stereo not given) 0.381%, N#CC1=C(N)Oc2[nH]c(=S)[nH]c(=O)c2C12C(=O)Nc1ccccc12 (stereo not given) -4.51%, Cc1ccc2nc(SCC(=O)N3CC(C)OC(C)C3)nc(=O)n2c1 (stereo not given) 3.03%, CCOC(=O)c1ccc(NC(=S)N2CCCC2)cc1 19%, O=C(NC1CC1)C1=C[C@H](c2coc3ccccc3c2=O)C[C@H](OCCCCO)O1 -5.11%, CC(CN1CCC(n2nccc2NC(=O)C2CCCC2)CC1)c1ccccc1 (stereo not given) -6.86%, Cc1cc(/C=N/n2cnnc2)c(C)n1-c1ccc2ncccc2c1 -11.6%, O=[N+]([O-])c1cccc(S(=O)(=O)NCc2ccccn2)c1 -1.49%, COc1ccccc1C(=O)NCCC(=O)NC(C)CCc1ccccc1 (stereo not given) 1.3%, O=C(NC1CCCCC1)c1cc([N+](=O)[O-])ccc1N1CCOCC1 0.205%, O=C(Nc1ncccc1O)c1ccc(C(=O)c2ccccc2)cc1 -2.64%, CCCCn1c(N)c(N(CCC(C)C)C(=O)CC2OC(=O)c3ccccc32)c(=O)[nH]c1=O (stereo not given) 3.21%, COc1cccc(N2CC(NS(=O)(=O)c3ccc(Cl)cc3)CC2=O)c1 (stereo not given) 8.69%, COC(=O)CCCC1=CC2=CC(=O)C(C)(OC(=O)c3cccs3)C(=O)C2=CN1CC1CC1 (stereo not given) -2.87%, N#CCCN(C(=O)COC(=O)c1ccc(S(=O)(=O)N2CCCCCC2)cc1)c1ccccc1 0.525%, Cc1nc2cc3c(cc2s1)OCO3 3.71%, Cc1cc(C)c(-c2csc(NC(=O)CCCc3nc4ccccc4c(=O)[nH]3)n2)c(C)c1 -1.35%, O=C(NCc1ccccc1)c1onc(CSc2ccncc2)c1C(=O)NCc1ccccc1 -22.7%, CC1CC(C)(C)CC2(C1)NC(=O)N(CC(=O)Nc1nccs1)C2=O (stereo not given) 0.525%, O=C(Nc1ccnn1C1CCN(Cc2cccc(OCCO)c2)CC1)C1CCCC1 -3.05%, Cn1c(=N)n(CC(O)c2cccs2)c2ccccc21 (stereo not given) -12.7%, Cc1nc(-c2ccc(F)cc2)c(CC(=O)Nc2cccc(S(=O)(=O)N3CCOCC3)c2)s1 4.76%, Cc1ccn2c(=O)nc(SCC(=O)NCc3ccc(F)cc3)nc2c1 4.59%, COc1ccc(C(=O)NCC(c2ccco2)N2CCc3ccccc32)cc1OC (stereo not given) 2.71%, O=C(COc1ccccc1F)Nc1nc(-c2ccccn2)cs1 -13.1%, COc1cccc(NC(=O)CC2C(=O)NCCN2C(=S)Nc2ccc(F)cc2)c1 (stereo not given) 3.49%, CC(=O)N[C@H]1[C@H]([C@H](O)[C@H](O)CO)OC(C(=O)O)=C[C@@H]1O -3.57%, Cc1ccc(Cl)c(OCC(=O)N(C)CC(=O)Nc2ccc(N3CCOCC3)cc2)c1 4.7%, CC(C)c1ccc(NC(=O)C2CCCN(S(=O)(=O)c3cccnc3)C2)cc1 (stereo not given) -2.05%

Activity change, negative = inhibition, active:
O=C(CCl)Nc1ccc(Sc2ccc(NC(=O)CCl)cc2)cc1 -61.6%, O=S(=O)(Nc1ccc(O)c2ccccc12)c1ccc(OC(F)(F)F)cc1 -59.7%, CCCc1nc(-c2ccccc2O)n(-c2ccccc2)n1 -81.9%, CCn1ccnc1CN(C)C(=O)c1cc(COc2ccc(Cl)cc2OC)on1 -51.9%, O=C(CSc1ccccc1F)NC1CCS(=O)(=O)C1 (stereo not given) -68.8%, COc1ccc(Nc2ncnc3ccc(Br)cc23)c(OC)c1 -71.5%, O=c1oc2ccccc2cc1-c1cn(-c2ccccc2)c(=S)[nH]1 -88.1%, COc1ccc(CCNCC(O)Cn2ccc3ccccc32)cc1OC (stereo not given) -87.6%, OCCCNc1nccc(-c2cc(Nc3cccc(Cl)c3)ncn2)n1 -63.5%, O=C(O)/C=C\C(=O)Nc1ccc(OCc2ccccc2)cc1 -65.7%, Cc1cc(C)c2oc(C(=O)Nc3ccc(S(=O)(=O)Nc4nccc(C)n4)cc3)cc(=O)c2c1 -70.7%
